High-throughput results deposited in PubChem BioAssay by National Center for Advancing Translational Sciences (NCATS).
Only some compounds are listed: those with a hit (about 6.5% of all), similar ones and a draw of the others.
Vaccinia Venus = inhibitors of vaccinia virus (Venus reporter); Vaccinia virus Venus reporter expression, fluorescence; Potency, µM (doses to about 36.5 µM), for the others: at the highest dose activity change, negative = inhibition, actives largely listed as inhibitors; hit rate 0.46% among 330,000; calls by dose curve; tested in A549 cells; note: potency is the fitted concentration of half-maximal effect; nearly all actives have a fitted effect of over 30% in size
FMDV inh = blocks foot and mouth disease virus | FMDV antiviral cell-based qHTS | Potency, µM (doses to about 57.9 µM), for the others: at the top dose activity change, negative = inhibition, actives largely listed as inhibitors | hit rate 1.2% among 410,000 | AID 1159524; calls by dose curve; tested in HEK293T cells; note: read-out not given here; potency is the fitted concentration of half-maximal effect; nearly all actives have a fitted effect of over 45% in size
VACV mCherry inh = inhibitors of vaccinia virus infection (mCherry reporter signal); Vaccinia virus mCherry reporter infection, fluorescence; Potency, µM (titrated, usually from 36.5 µM), inactives show at the top dose activity change, negative = inhibition, hits mostly inhibitors; hit rate 0.63% among 310,000; calls by dose curve; tested in A549 cells; note: potency is the fitted concentration of half-maximal effect; nearly all actives have a fitted effect of over 35% in size
MARV entry inh = Marburg virus entry inhibition | Potency, µM (highest dose often 37.8 µM), for inactives: at the highest dose activity change, negative = inhibition, hits mostly inhibitors | hit rate 1.8% among 300,000 | AID 540276 | Marburg virus pseudotyped entry inhibition, cell reporter; calls by dose curve; tested in HEK293 cells; note: potency is the fitted concentration of half-maximal effect
HCMV antiviral = human cytomegalovirus inhibition; AID 1259415; hit rate 4.5% among 410,000; HFF cells, HCMV-luciferase reporter, 72 h; stronger effect = lower value; activity change, negative = inhibition, % at 57.5 µM; in the data active = activity change below about -60%; inconclusive = no clear call, values can overlap the other calls; inactive = above about -39%
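Cell-based, HFFs, 1000 cells/well, 16 h 37C; cpds in DMSO + HCMV-luc, MOI 1 PFU/cell; 72 h 37C; OneGlo luminescence after 5 min RT; norm. to buffer vs Salinomycin 10uM.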
LASV entry inh = inhibitors of Lassa virus binding or cell entry; Lassa virus pseudotype entry inhibition, cell reporter; Potency, µM (highest dose often 37.9 µM), without a hit: at the highest dose activity change, negative = inhibition, most hits filed as inhibitors; hit rate 1.2% among 300,000; AID 540256; calls by dose curve; tested in HEK293 cells; note: potency is the fitted concentration of half-maximal effect; nearly all actives have a fitted effect of over 50% in size
* hit, by the source's call; i = inactive; ? = inconclusive; nt = no result given; [ ] = remark or other dose. % is set by controls: 0 for no effect and ±100 for the full control effect.

SMILES	Vaccinia Venus	FMDV inh	VACV mCherry inh	MARV entry inh	HCMV antiviral	LASV entry inh
Cc1ccccc1-n1nnnc1SCC(N)=O	-4.1%	0.0%	nt	?	-3.9	-5.9%
CCc1cccc(NC(=O)C(CC)n2nc(C)c3sc4ccccc4c3c2=O)c1 (stereo not given)	-17.2%	-20.6%	i	?	0.8	-0.6%[46.1 µM]
C=CCn1c(SCC(=O)c2cccs2)nc2sc(C)cc2c1=O	-21.5%	31.6µM*	-29.3%	-27.1%[46.1 µM]	-34.9	?
CCCCc1nc(NCCNC(=O)c2ccccc2)c(C#N)c2c1CSC(C)(C)C2	?	?	nt	?	-103.9*	?
Cc1nc2c(c(=O)c3ccccc3n2C)c(=O)n1C1CCCCCC1	-14.3%	23.8%	-16.1%	?	-17.0	14.9%
Cc1ccc2c(c1)nnn2C1CCN(S(=O)(=O)c2ccc(C(=O)N3C(C)CCCC3C)cc2)CC1 (stereo not given)	-28.3%	?	-21.7%	7.94µM*	-73.4*	?
O=C(Nc1cccc(Br)c1)c1cc(S(=O)(=O)N2CCCCC2)c[nH]1	-1.6%	39.7%	-4.4%	nt	48.7	15.3%[46.1 µM]
Cc1cc(Cl)ccc1NC(=O)CCS(=O)(=O)c1cc2c(cc1C)NC(=O)CO2	-9.8%	3.2%	-6.4%	nt	-22.9	18.2%[46.1 µM]
Cc1nnc(N2CCC(C(=O)NCc3ccc(F)cc3)CC2)c2nn(-c3ccc(Cl)cc3)c(C)c12	?	-28.2%	?	nt	-86.2*	-8.9%[46.1 µM]
Oc1ccc(/C=N/Nc2cc(N3CCOCC3)nc(N3CCOCC3)n2)cc1O	?	?	-22.7%	?	-26.4	6.1%
CCc1ccc(-n2c(CCC(=O)O)ccc2-c2ccc(F)cc2)cc1	-1.1%	3.8%	3.3%	3.7%[46.1 µM]	22.0	-0.9%[46.1 µM]
Cc1ccsc1/C=N/NC(=O)c1c[nH]c2ccccc12	-27.3%	44.7%	?	8.9%	151.8	10.7%
Cc1cccc(Nc2nc(N)nc(N)c2S(=O)(=O)c2ccccc2)c1	-1.9%	-10.5%	-5.0%	?	-102.8*	-21.8%[46.1 µM]
C=CS(=O)(=O)N(Cc1ccccc1)[C@H](CO)CC(C)C	1.12µM*	-29.9%	?	nt	0.6	nt
CC1CN(S(=O)(=O)c2cc(C(=O)NCCC3=CCCCC3)ccc2Cl)CC(C)O1 (stereo not given)	-15.8%	-17.6%	-9.9%	-25.6%[46.1 µM]	-81.6*	?
O=c1[nH]c(CN2CCN(c3ccc([N+](=O)[O-])cc3)CC2)nc2ccsc12	?	31.6µM*	nt	-27.8%	12.8	-2.3%
Cc1cc(-c2csc(N)n2)c(C)n1CCc1ccccc1	nt	11.2µM*	nt	?	-18.4	-15.1%
O=C(Nc1cccc(S(=O)(=O)N2CCCC2)c1)c1ccco1	nt	-18.7%	nt	nt	7.6	nt
Cc1c(O)c(O)cc2c1CC=C1[C@]3(C)CC[C@]4(C)CC[C@@](C)(C(=O)O)CC4[C@]3(C)CC[C@]12C (stereo not given in full)	-14.9%	25.1µM*	-19.0%	nt	nt	nt
C=CC[C@H](CC(=O)N(CCO)Cc1ccccc1)C(=O)N[C@@H](COC(=O)[C@@H](CC=C)CC(=O)OC(C)(C)C)Cc1c[nH]c2ccccc12	11.2µM*	?	?	nt	39.1	nt
COc1ccccc1OCc1ccc(C(=O)Nc2ccccc2)cc1	nt	27.3%	nt	nt	-39.3	nt
COc1cc(/C=C2\CC/C(=C\c3ccc(OCCO)c(OC)c3)C2=O)ccc1OCCO	3.8%	35.5µM*	i	?	?	1.4%
CCn1c(=O)cc(SCC(=O)N2CCN(Cc3ccc4c(c3)OCO4)CC2)c2ccccc21	nt	39.8µM*	nt	0.6%	99.0	-18.8%
CCOC(=O)c1c(-c2ccc([N+](=O)[O-])cc2)[nH]c2ccc(C)cc12	nt	nt	nt	nt	-22.0	nt
Nc1ccc(N2CCCCC2)c2nonc12	0.0%	23.1%	i	nt	-67.3*	nt
Cc1cc(-n2c(C)cc(C(=O)CSc3nc(N)cc(=O)[nH]3)c2C)no1	-0.5%[7.34 µM]	?	-2.4%[7.34 µM]	nt	?	nt
Cc1ccc(CN2CCOc3ccc(CN4CCC(O)(c5cccnc5)CC4)cc3C2)cc1C	?	?	-22.4%	nt	nt	nt
